{
  "source": "PubChem BioAssay (NCI)",
  "note": "This is part of a sample that, as a whole, favours compounds with a hit. Of some 83,000 tested, about 20% had one in any assay.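 Assay: single dose, 48 h. Readout: percent growth (0 = no net growth; negative = cell death). Active: <10.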 Values without a mark were called inactive. Active and inactive are the calls of the source.",
  "data": [
    {"tested_on": "HL-60(TB) leukemia", "assay": "NCI-60 one-dose screen, 48 h (100 = growth as untreated, 0 = no growth, -100 = all killed)", "settings": "10 µM unless noted", "values": [
      {"smiles": "CC(C)Sc1nc(NC2CC2)c(C#N)c(-c2ccccc2)n1", "growth": "112%"},
      {"smiles": "CC(=O)OC[C@@]12Oc3c(cccc3-c3ccc(O)c4c3O[C@]3(COC(C)=O)C(=C4O)C(=O)C[C@H](C)[C@@H]3OC(C)=O)C(O)=C1C(=O)C[C@H](C)[C@@H]2OC(C)=O", "growth": "-46.3% (active)"},
      {"smiles": "O=C(CSc1nc2ccccc2c(=O)n1-c1ccccc1)N/N=C/c1ccc(Oc2ccc(Br)cc2)cc1", "growth": "105%"},
      {"smiles": "CCn1c(SCC(=O)Nc2cccc(C(=O)/C=C/c3cc(OC)c(OC)c(OC)c3)c2)nc2ccccc2c1=O", "growth": "48%"},
      {"smiles": "Fc1ccc(-c2cn3c(-c4c[nH]c5ccc(Br)cc45)csc3n2)cc1", "growth": "104%"},
      {"smiles": "Cc1cccc(/C=C/C(=O)Nc2ncc(Cc3cccc(C)c3)s2)c1", "growth": "0.463% (active)"},
      {"smiles": "Cc1ccc(-c2nnc(SCc3ccc(O)c4ncccc34)o2)cc1", "growth": "4.59% (active)"},
      {"smiles": "Cc1ccccc1NC1CC(=O)N(c2ccc(Cl)cc2Cl)C1=O", "note": "(stereo not given)", "growth": "102%"},
      {"smiles": "C#Cc1nc(C2=C(C)/C(=N/OCc3ccccc3)CC2)cs1", "growth": "-54.1% (active)"},
      {"smiles": "Cc1cccc2c3c(sc12)C(c1ccc(Cl)cc1)c1c(nc(CC(=O)Nc2ccccc2)[nH]c1=O)O3", "note": "(stereo not given)", "growth": "71.3%"},
      {"smiles": "Cn1cc(-c2cc(N)n3nc(-c4cn(C)c5ccc(F)cc45)cc3n2)c2cc(F)ccc21", "growth": "-32.4% (active)"},
      {"smiles": "CCN1CCN(Cc2cn(-c3ccc(S(N)(=O)=O)cc3)nn2)CC1", "growth": "110%"},
      {"smiles": "O=C1Nc2ccc(Cl)cc2/C1=C/c1ccc(OCc2ccc(Br)cc2F)cc1", "growth": "98%"},
      {"smiles": "C#C[C@]1(O)CC[C@H]2[C@@H]3CC=C4c5sc(-c6ccc(C)cc6)nc5CC[C@]4(C)[C@H]3CC[C@@]21C", "growth": "-2.49% (active)"},
      {"smiles": "COc1ccc2c(c1)c(/C=N/Nc1ccnc3cc(Cl)ccc13)cn2C", "growth": "-52.2% (active)"},
      {"smiles": "Cn1cc(-c2nc(N)nnc2-c2c[nH]c3ccc(Br)cc23)c2cc(Br)ccc21", "growth": "3.35% (active)"},
      {"smiles": "C1=CC(c2nn3c(-c4ccccc4)nnc3s2)=Cc2ccccc2O1", "growth": "37%"},
      {"smiles": "COc1cc(NC(=O)Nc2cccc(-c3cc(=O)c4c(OC)c(OC)c(OC)cc4o3)c2)cc(OC)c1OC", "growth": "45%"},
      {"smiles": "CCOC(=O)c1sc(N)c(C(=O)OCC)c1C", "growth": "38.5%"},
      {"smiles": "COc1ccc(Cn2cc3c(c2-c2cc(OC)c(OC)c(OC)c2)CCc2c(CN4CCCC4)noc2-3)cc1", "growth": "3.57% (active)"},
      {"smiles": "O=C(N/N=C/c1ccc(Br)s1)c1[nH]c2ccc(Br)cc2c1-c1ccccc1", "growth": "-43.4% (active)"},
      {"smiles": "CNC(=O)c1cc(N2CCc3cc(NC(=O)Nc4ccc(Cl)c(Cl)c4)ccc32)ccn1", "growth": "124%"},
      {"smiles": "Cn1cc(-c2nnc(N)nc2-c2c[nH]c3ccc(Br)cc23)c2cc(Br)ccc21", "growth": "90.8%"},
      {"smiles": "OC1CCN(CCCOc2c3ccc(Cl)cc3nc3c2oc2ccc(Cl)cc23)CC1", "growth": "22.4%"},
      {"smiles": "COc1ccc(NC(=O)Cn2cc(CN3C(=O)c4ccc([N+](=O)[O-])cc4C3=O)nn2)cc1", "growth": "95.1%"},
      {"smiles": "Clc1cccc(/C=N/Nc2nc(N/N=C/c3cccc(Cl)c3Cl)nc(N3CCCCC3)n2)c1Cl", "growth": "106%"},
      {"smiles": "Cn1cc(-c2cc(N)n3nc(-c4cn(C)c5ccc(Br)cc45)cc3n2)c2cc(Br)ccc21", "growth": "26.7%"},
      {"smiles": "Cc1cc(C)n(C(=O)c2sc(=S)n(-c3ccccc3)c2N=Nc2c(N)n[nH]c2N)n1", "growth": "110%"},
      {"smiles": "O=C(Cn1cc(-c2ccccc2)nn1)Nc1nc(-c2ccc(Cl)cc2)cs1", "growth": "89.7%"},
      {"smiles": "NS(=O)(=O)c1ccc(Nc2cc(-c3ccccc3)nc(SCC(=O)c3ccccc3)n2)cc1", "growth": "106%"},
      {"smiles": "Cc1cc(NS(=O)(=O)c2ccc(NC(=O)CSc3nc4ccccc4c(=O)n3-c3ccccc3)cc2)no1", "growth": "110%"},
      {"smiles": "O=C1Nc2cc(Cl)ccc2/C1=C\\c1ccc(OCc2ccccc2)cc1", "growth": "113%"},
      {"smiles": "CCOC(=O)C1=C(C)NC(C)=C(C(=O)OC(C)C)C1c1cccc(C#N)c1", "note": "(stereo not given)", "growth": "93.1%"},
      {"smiles": "O=S(=O)(NCCNc1nccc(-n2cnc3ccccc32)n1)c1ccc(Br)cc1", "growth": "114%"},
      {"smiles": "COc1ccc2c(c1)c(-c1nn3cc(-c4ccncc4)nc3s1)cn2C", "growth": "-25.5% (active)"},
      {"smiles": "Nc1c(C(=O)c2ccccc2)sc2nc(-c3cnccn3)cc(-c3cccs3)c12", "growth": "108%"},
      {"smiles": "CN(C)c1ccc(-c2c(NC(C)(C)C)nc3c(OCCc4ccccc4)cccn23)cc1", "growth": "-32.7% (active)"},
      {"smiles": "COc1ccc(/C=N/N=C(/c2ccccc2)c2ccc3nc(-c4ccc(Cl)cc4)[nH]c3c2)cc1", "growth": "67.2%"},
      {"smiles": "COC(=O)CNC(=O)c1cccc(-c2cc(=O)c3c(OC)c(OC)c(OC)cc3o2)c1", "growth": "109%"},
      {"smiles": "CS(=O)(=O)Nc1cc(-c2ccc3ncc(C#N)c(N[C@H](CO)c4ccccc4)c3c2)cnc1Cl", "growth": "25%"}
    ]}
  ]
}
